Hits are enriched below; roughly 2.4% of the tested compounds scored in any of these assays.
ABHD5 PLIN5 PPI: ABHD5-PLIN5 interaction inhibitors, primary screen, cell lysate, split luciferase complementation, luminescence | Perilipin-5 (Homo sapiens) + 1-acylglycerol-3-phosphate O-acyltransferase ABHD5 (Homo … | Split G. princeps luciferase complementation, 4 h | inhibition, % at 4 µM | 360,000 tested, 0.78% active | AID 602281, 2012;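 active = inhibition above the mean inhibition across every tested compound plus 3 SD, cut at about 22% in these data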
TLR4 MyD88 comp: inhibitors of TLR4-MyD88 association in cells, primary screen, cell-based, HeLa CL3-4, BLA complementation, FRET ratio. AID 861, 2007. 200,000 tested, 0.18% active. inhibition, % at 8.4 µM. HeLa CL3-4 TLR4/MyD88 BLA complementation; in the data active = inhibition above about 25%
HTR2A ag: mouse Htr2a agonists via beta-arrestin recruitment, primary screen, cell-based, luminescence. CHO-K1 mHTR2A beta-arrestin complementation; percent of 30 µM serotonin response. 5-hydroxytryptamine receptor 2A (Mus musculus), P35363. activation, % at 7.6 µM. AID 624169, 2012. 360,000 tested, 0.66% active;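 active = activation above a run cutoff, the mean activation of all tested compounds plus 3 SD, cut at about 14% in these data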
CRFR2-BP antag: antagonists of CRF-BP/CRF-R2 complex, primary screen, cell-based, HEK293, calcium dye fluorescence, uHTS; CRF-induced calcium fluorescence; inhibition, % at 11.8 µM; 350,000 tested, 0.59% active; AID 588475, 2011;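 active = inhibition of the ligand-induced calcium signal above about 50% at the single tested concentration, limit read from the data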
TLR9-MyD88 block: inhibitors of TLR9-MyD88 association in cells, primary screen, cell-based, CHO, BLA complementation, fluorescence; AID 504734, 2011; CCF4 FRET ratio; 340,000 tested, 0.21% active; Toll-like receptor 9 (Homo sapiens) + Myeloid differentiation primary response protein …; inhibition, % at 4.98 µM;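 active = inhibition above the mean over all tested compounds plus 3 SD, cut at about 21% in these data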
NOD2-RIPK2 inh: NOD2-RIPK2 binding disruptors in cells, primary screen, fluorescence, CHO cells, BLA complementation | 360,000 tested, 0.38% active | CCF4 ratio | inhibition, % at 4.98 µM | Receptor-interacting serine/threonine-protein kinase 2 (Homo sapiens), O43353; in the data active = inhibition above about 21%
Each line names hits and unclear results; the compound was inactive in the other large screens.

Cc1ccc(S(=O)(=O)N2[C@@H](CO)CO[C@H]2CC(=O)OCc2ccccc2)cc1	none (no result: TLR4 MyD88 comp, CRFR2-BP antag, TLR9-MyD88 block)
O=C1c2ccccc2-c2onc3ccc(NCc4ccco4)c1c23	ABHD5 PLIN5 PPI 22.4
O=C(COC(=O)C1CCN(S(=O)(=O)c2ccccc2)CC1)NC(=O)c1ccc(OC(F)F)cc1	CRFR2-BP antag 131
N/C(Cc1ccccc1Sc1ccccc1)=N\O	CRFR2-BP antag 61.2
CCCCCCCCN1C(=O)[C@H](CC(=O)N2CCN(C(=O)OCC)CC2)C[C@@]2(C(=O)OCC)CCCC=C12	none (no result: TLR4 MyD88 comp, CRFR2-BP antag, TLR9-MyD88 block)
COc1ccccc1C#CC1=CC(=O)CC(C)(C)C1	none (no result: TLR4 MyD88 comp)
C#CCOCCOCCOCCNc1nc(N2CCN(C(=O)CCCCCCCCCCNC(=O)[C@@H](CCC(=O)O)n3cc(CCCCCN)nn3)CC2)nc(N2CCN(C(=O)CCCCCCCCCCNC(=O)[C@H](CO)n3cc(CCCSC)nn3)CC2)n1	ABHD5 PLIN5 PPI 46.9 (no result: TLR4 MyD88 comp)
Cc1cc(C)n2c(NC3CCCCC3)c(-c3cccnc3)nc2n1	none (no result: TLR4 MyD88 comp, CRFR2-BP antag, TLR9-MyD88 block)
c1ccc(Cn2c(Cn3c(-c4cnccn4)nc4ccccc43)nc3ccccc32)cc1	none (no result: TLR4 MyD88 comp, CRFR2-BP antag, TLR9-MyD88 block)
CCOc1ccc(CCNC(=O)c2cccc(NC3=NC4CS(=O)(=O)CC4S3)c2)cc1OCC (stereo not drawn)	CRFR2-BP antag 50.3 (no result: TLR4 MyD88 comp)
CC#CCCC(=O)N1C=Cc2ccccc2C1C#N (stereo not drawn)	CRFR2-BP antag 55.6
Cc1nc2ccccc2n1CCOc1ccc([N+](=O)[O-])cc1	CRFR2-BP antag 96
CC(=O)C1=CCC(c2ccccc2)N(S(=O)(=O)c2ccccc2)C1 (stereo not drawn)	none (no result: TLR4 MyD88 comp, CRFR2-BP antag, TLR9-MyD88 block)
COc1ccc2cc([C@H](C)C(=O)O)ccc2c1	HTR2A ag 41
CC1(C(=O)NCc2ccccc2Br)CCN1Cc1csc2ccccc12 (stereo not drawn)	none (no result: TLR4 MyD88 comp, CRFR2-BP antag, TLR9-MyD88 block)
COc1ccc(Cl)c(-c2cc(C(=O)Nc3ccc(F)cc3)[nH]n2)c1	none (no result: TLR4 MyD88 comp, CRFR2-BP antag, TLR9-MyD88 block)
CCOC(=O)c1cc(S(=O)(=O)Nc2ccc(F)cc2F)cn1C	CRFR2-BP antag 72 (no result: TLR4 MyD88 comp)
COc1ccc(-c2csc(NC(=O)CN3C(=O)C4CCCCC4C3=O)n2)cc1OC (stereo not drawn)	none (no result: TLR4 MyD88 comp)
CN1OC[C@@H]2CN(C(=O)c3cccc4ccccc34)[C@H](c3ccccc3Br)C[C@@H]21	none (no result: TLR4 MyD88 comp, CRFR2-BP antag, TLR9-MyD88 block)
O=C(c1cccs1)N(Cc1ccc(Cl)cc1)C1CCS(=O)(=O)C1 (stereo not drawn)	none (no result: TLR4 MyD88 comp)
COc1ccc2cc3cc(C(=O)NCCN4CCN(c5ccccc5F)CC4)oc3nc2c1	none
Cn1nnnc1Sc1ncnc2scc(-c3ccccc3)c12	none
O=CC1=C(N2CCOCC2)/C(=C\c2ccccc2)CC1	ABHD5 PLIN5 PPI 22
O=c1ccn(C2CCCCC2)c(=O)[nH]1	none (no result: TLR4 MyD88 comp, CRFR2-BP antag, TLR9-MyD88 block)
Cc1cc(C)nc(SCc2ccc(C(=O)NNC(=O)Nc3cccc(Cl)c3)cc2)n1	CRFR2-BP antag 69.5
COC(=O)CCCC[C@@H]1O[C@H](CCc2ccccc2)Cc2[nH]c(=S)[nH]c(=O)c21	none (no result: TLR4 MyD88 comp, CRFR2-BP antag, TLR9-MyD88 block)
COc1ccc(/C=C/C(=O)Nc2ccncc2)cc1OC	none
COc1ccc(C2=NOC(C(=O)Nc3c(C)n(C)n(-c4ccccc4)c3=O)C2)cc1 (stereo not drawn)	none
O=c1c2cc(F)ccc2sn1-c1ccc(F)cc1	ABHD5 PLIN5 PPI 32.6 (no result: TLR4 MyD88 comp)
Cc1ccc(S(=O)(=O)N2c3ccccc3OCC2C(C)(C)C)cc1 (stereo not drawn)	CRFR2-BP antag 90.3
Fc1cccc(CCN2C(=S)NC[C@@H]2Cc2ccccc2)c1	none
